# Measured values reported in ChEMBL document CHEMBL1201862, “PubChem BioAssay data set” (2004).
# Screen size: about 58,000 sequences; about 4,000 (6.9%) were called active. The calls are words filed in the database; no cut-off is given here. Not all results are given here. Potency and affinity values are given separately.
# System: HCT-15
row,Substance,GI50 [µM]
1,"cis-Bis[[(trimethylsilyl)methyl]amino]tetrachloroplatinum(IV), CHEMBL2146191",3.42
2,"[Bis(aminomethyl)tetramethylenesilane]dichloropaltinum(II), CHEMBL2146205",20.5
3,"[Bis(aminomethyl)dimethylsilane]tetrachloroplatinum(IV), CHEMBL2146190",8.45
4,"CISPLATIN, CHEMBL11359",7.21
5,"[Bis(aminomethyl)dimethylsilane]dichloroplatinum (II), CHEMBL2146201",27.5
6,"[Bis(aminomethyl)tetramethylenesilane]tetrachloropaltinum(IV), CHEMBL2146189",3.62
7,"mu-(1,7-nanodiamine-N,N')bis-(cis-aminedichloroplatimum (II)), CHEMBL2146215",37.1
8,"[Bis(aminomethyl)pentamethylenesilane]dichloropaltinum(II), CHEMBL2146202",5.21
9,"[Bis(aminomethyl)pentamethylenesilane]tetrachloropaltinum(IV), CHEMBL2146204",0.953
10,"[Bis(aminomethyl)diethylsilane]tetrachloroplatinum(IV), CHEMBL2146203",2.45
11,"[Bis(aminomethyl)ethylmethylsilane]tetrachloroplatinum(IV), CHEMBL2146192",3.5
